10 compounds from PubChem BioAssay (NCATS) can be followed below.

Results filed as inconclusive are left out. Activity calls are given as the source filed them. Calls follow the shape of the dose curve; as a rule, active = well fitted curve in the direction sought with a large enough effect; inconclusive = small, poorly fitted or top-dose-only effect, or another doubt; inactive = no such curve, though single readings can be large; an effect the other way counts as inactive or inconclusive.

Assay [1] concerns the target Cellular tumor antigen p53 (Homo sapiens) (UniProt P04637). Briefly: Primary qHTS for small molecule compounds that upregulate eGFP-tagged delta133p53alpha (in N-terminal) cells. (AID 2060322). Also: nearly all actives have a fitted effect of over 75% in size. Also: potency is read from the fitted curve at half-maximal effect.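 As to activation: series mostly up to about 56 µM; 0% = DMSO vehicle and 100% = reference activator.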 The following applies: NCI-H358 eGFP-delta133p53alpha fluorescence, 24 h; activation: hits give high values. In short, it runs like this: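 NCI-H358 cells pre-induced 24 h with 10 ng/ml doxycycline to express N-terminal eGFP-delta133p53alpha, then dosed 24 h at 37C without doxycycline; fixed, Hoechst-stained, GFP intensity by laser scanning cytometry, normalized to DMSO (0%) and 57.5 uM 5-azacytidine (100%).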
In general terms: qHTS replaces the single test concentration by a dilution series.

The target in assay [2] is Aldehyde dehydrogenase, mitochondrial (Homo sapiens) (UniProt P05091). Briefly: qHTS for Inhibitors of the Aldehyde Dehydrogenase Family (ALDH2) Primary screen (AID 2061308).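 Also: plate controls were vehicle for no effect and reference inhibitor for full effect; nearly all actives have a fitted effect of over 55% in size.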
Assay [3] deals with Retinaldehyde dehydrogenase 3 (Homo sapiens) (UniProt P47895). Nature of the assay: qHTS for Inhibitors of the Aldehyde Dehydrogenase Family (ALDH1A3) Primary screen (AID 2061315).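 Also: plate controls were DMSO vehicle for no effect and reference inhibitor for full effect.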

Sequence of Cellular tumor antigen p53 (Homo sapiens) (P04637 whole entry, looked up): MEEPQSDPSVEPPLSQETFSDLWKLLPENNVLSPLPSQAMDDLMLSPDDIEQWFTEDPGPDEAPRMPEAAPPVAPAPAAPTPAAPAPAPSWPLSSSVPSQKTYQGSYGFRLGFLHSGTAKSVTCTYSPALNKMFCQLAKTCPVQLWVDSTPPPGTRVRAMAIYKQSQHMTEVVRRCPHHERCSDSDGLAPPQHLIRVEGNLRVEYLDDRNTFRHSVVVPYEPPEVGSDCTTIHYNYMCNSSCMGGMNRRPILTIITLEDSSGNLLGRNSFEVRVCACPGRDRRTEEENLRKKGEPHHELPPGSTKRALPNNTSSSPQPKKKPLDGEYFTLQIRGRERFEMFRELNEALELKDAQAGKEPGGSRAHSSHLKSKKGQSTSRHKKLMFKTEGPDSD

In the case of `CC1C(=O)OCC2=CCN3CCC(OC(=O)C(C)(O)C1(C)O)C23` (stereo not given), the activation in assay [1] was -5.36% (inactive). For the same compound, the Potency entry in assay [2] and in assay [3] was “inactive” throughout.

`CCOC(=O)c1ccc(OCCN2C[C@H](O)[C@@H](O)[C@H](O)[C@H]2CO)cc1`: the activation in assay [1] was -6.33% (inactive). The Potency result in assay [2] and in assay [3] was “inactive” each time.

Regarding `COc1ccc2nccc(C(=O)CC[C@@H]3CCN(CC#Cc4cc(F)cc(F)c4F)C[C@@H]3C(=O)O)c2c1`, the activation in assay [1] is 7.64% (inactive). Besides, the Potency result in assay [2] and in assay [3] was “inactive” in each case.

In the case of `CCC(=O)N[C@@H]1Cc2ccccc2[C@H](c2ccccc2)C1`, the activation in assay [1] is -0.333% (inactive). For the same compound, the Potency entry in assay [2] and in assay [3] was “inactive” in each case.

Regarding `COC(=O)CC(O)CC(O)/C=C/c1c(C)ccc2c1C(O)CC(C)C2` (stereo not given), the activation in assay [1] is -14.5% (inactive). In addition, the Potency result in assay [2] and in assay [3] was “inactive” in each case.

For the compound `COc1cc(/C=C/C(=O)O[C@@H]2C[C@](O)(C(=O)O)C[C@@H](O)[C@H]2O)ccc1O`, the activation in assay [1] was 3.57% (inactive). For the same compound, the Potency result in assay [2] and in assay [3] was “inactive” in each case.

For the compound `CC(C)c1c(O)ccc2c1CC[C@H]1C(C)(C)CCC[C@]21C`, the activation in assay [1] is 25.9% (inactive). The Potency entry in assay [2] and in assay [3] was “inactive” each time.

Turning to `Cc1cc(CS(=O)(=O)c2ccccc2)cc(OCc2ccc(CN3CCCC3CO)cc2)c1` (stereo not given), in assay [1], the activation was 8.93% (inactive). Further, the Potency result in assay [2] and in assay [3] was “inactive” each time.

For the compound `COC(C(=O)N1Cc2[nH]nc(NC(=O)c3ccc(N4CCN(C)CC4)cc3)c2C1)c1ccccc1` (stereo not given), in assay [1], the Potency was 23.9 µM (active). Also, the Potency result in assay [2] and in assay [3] was “inactive” each time.

For `Fc1ccc(-c2c3cccc(C(F)(F)F)c3nn2Cc2ccc(F)cc2Cl)cc1`, in assay [1], the activation is -8.11% (inactive). Also, the Potency entry in assay [2] and in assay [3] was “inactive” in each case.
